Reference: the supplement of paper PMC11732987, “Enantioselective OTUD7B fragment discovery through chemoproteomics screening and high-throughput optimisation” (Communications Chemistry, 2025)

How the values were obtained:
Test in all cases: log2 ratio of Biotin-Ahx-Ub-VS probe labelling (fragment/DMSO); higher = less target engagement (more negative = stronger competition), active = hit call of the paper (q ≤ 0.05, log2 ratio ≤ -1)
Settings in all cases: compound concentration: 200 uM; treatment time: 3 h
USP34 = USP34 (UniProt Q70CQ2)
How it was run: (§1)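 Global-median-normalised Spectronaut label-free quantities were compared by unpaired t-test, and values are average log2 ratios of fragment over vehicle. Only proteins with ≥2 unique peptides were used. HEK293T lysate (495 µg per sample) was treated in triplicate with fragment at 200 µM or vehicle for 3 h and then with Biotin-Ahx-Ub-VS at 0.5 µM final for 1 h. Labelled DUBs were then NeutrAvidin-enriched, digested with LysC and trypsin, and run by diaPASEF LC-MS/MS.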

USP36 = molecular target: T1, USP36 (UniProt Q9P275)
T1 sequence (whole entry): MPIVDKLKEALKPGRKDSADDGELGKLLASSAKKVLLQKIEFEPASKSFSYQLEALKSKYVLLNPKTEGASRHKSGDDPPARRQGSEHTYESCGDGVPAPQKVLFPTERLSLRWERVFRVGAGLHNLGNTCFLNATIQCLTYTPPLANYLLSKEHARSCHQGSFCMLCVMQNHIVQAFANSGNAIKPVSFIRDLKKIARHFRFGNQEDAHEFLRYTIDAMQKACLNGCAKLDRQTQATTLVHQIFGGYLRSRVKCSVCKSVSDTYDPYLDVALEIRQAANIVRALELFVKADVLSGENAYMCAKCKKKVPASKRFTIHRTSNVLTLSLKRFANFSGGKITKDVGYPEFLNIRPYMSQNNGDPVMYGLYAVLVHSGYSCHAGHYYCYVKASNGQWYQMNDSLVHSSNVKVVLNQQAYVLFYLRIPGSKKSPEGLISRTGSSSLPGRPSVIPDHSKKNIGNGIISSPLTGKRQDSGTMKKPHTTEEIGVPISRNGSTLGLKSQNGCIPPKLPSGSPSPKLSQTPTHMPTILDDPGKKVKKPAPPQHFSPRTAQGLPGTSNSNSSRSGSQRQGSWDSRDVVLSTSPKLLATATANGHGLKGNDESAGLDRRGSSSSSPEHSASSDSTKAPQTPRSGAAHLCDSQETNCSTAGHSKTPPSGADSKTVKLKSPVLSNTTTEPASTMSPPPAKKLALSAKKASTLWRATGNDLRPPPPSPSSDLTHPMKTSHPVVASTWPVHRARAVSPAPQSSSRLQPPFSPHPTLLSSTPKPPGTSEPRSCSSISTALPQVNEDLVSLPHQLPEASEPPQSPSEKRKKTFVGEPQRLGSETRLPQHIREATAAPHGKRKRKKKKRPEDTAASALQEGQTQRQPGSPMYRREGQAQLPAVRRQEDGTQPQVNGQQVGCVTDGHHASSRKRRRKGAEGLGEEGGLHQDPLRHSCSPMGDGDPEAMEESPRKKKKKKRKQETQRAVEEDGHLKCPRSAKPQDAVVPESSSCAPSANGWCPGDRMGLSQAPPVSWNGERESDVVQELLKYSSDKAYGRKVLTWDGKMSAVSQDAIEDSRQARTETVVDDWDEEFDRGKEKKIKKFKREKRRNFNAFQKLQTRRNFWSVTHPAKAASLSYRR
How it was run: as §1

USP38 = molecular target: T2, USP38 (UniProt Q8NB14)
T2 sequence (whole entry): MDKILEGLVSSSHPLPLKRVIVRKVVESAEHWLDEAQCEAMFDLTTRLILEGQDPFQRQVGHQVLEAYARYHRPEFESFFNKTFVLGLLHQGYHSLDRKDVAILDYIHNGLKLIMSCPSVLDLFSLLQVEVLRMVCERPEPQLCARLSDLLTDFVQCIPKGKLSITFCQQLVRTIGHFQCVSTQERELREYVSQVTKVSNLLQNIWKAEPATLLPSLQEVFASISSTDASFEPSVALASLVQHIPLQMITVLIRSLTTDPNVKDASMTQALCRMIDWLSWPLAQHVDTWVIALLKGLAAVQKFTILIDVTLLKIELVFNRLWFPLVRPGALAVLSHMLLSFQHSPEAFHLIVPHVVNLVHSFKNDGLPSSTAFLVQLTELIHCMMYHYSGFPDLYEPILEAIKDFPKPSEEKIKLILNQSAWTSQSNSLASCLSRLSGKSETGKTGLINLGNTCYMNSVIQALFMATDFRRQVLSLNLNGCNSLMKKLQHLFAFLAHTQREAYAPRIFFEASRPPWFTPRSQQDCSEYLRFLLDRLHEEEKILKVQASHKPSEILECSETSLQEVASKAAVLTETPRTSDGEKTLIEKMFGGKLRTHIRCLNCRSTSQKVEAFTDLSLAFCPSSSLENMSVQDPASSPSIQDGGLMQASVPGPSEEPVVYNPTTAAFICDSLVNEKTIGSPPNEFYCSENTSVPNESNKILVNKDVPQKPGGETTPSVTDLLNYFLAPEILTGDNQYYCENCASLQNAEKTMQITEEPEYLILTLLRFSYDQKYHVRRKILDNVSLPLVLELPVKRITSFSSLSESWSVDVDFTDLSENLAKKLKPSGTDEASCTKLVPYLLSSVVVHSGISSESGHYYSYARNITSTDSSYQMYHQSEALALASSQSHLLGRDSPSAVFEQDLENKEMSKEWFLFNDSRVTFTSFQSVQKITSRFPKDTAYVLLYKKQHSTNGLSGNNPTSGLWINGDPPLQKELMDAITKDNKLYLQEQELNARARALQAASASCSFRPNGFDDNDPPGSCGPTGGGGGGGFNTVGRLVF
How it was run: as §1

USP39 = molecular target: T3, USP39 (UniProt Q53GS9)
T3 sequence (whole entry): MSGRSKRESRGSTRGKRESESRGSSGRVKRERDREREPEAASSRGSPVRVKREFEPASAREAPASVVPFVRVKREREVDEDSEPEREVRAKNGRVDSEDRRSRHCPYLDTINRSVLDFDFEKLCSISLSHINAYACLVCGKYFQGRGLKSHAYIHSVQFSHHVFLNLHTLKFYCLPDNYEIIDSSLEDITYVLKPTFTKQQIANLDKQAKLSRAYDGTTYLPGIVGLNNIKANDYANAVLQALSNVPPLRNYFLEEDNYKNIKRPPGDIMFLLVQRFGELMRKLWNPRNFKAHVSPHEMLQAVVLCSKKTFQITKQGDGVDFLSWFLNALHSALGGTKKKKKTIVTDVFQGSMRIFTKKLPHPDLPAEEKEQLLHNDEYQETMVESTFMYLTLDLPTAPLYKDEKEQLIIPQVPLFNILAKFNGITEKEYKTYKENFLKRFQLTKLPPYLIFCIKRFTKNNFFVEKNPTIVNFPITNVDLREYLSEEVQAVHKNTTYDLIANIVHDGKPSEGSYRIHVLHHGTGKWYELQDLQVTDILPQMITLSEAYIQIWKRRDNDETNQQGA
How it was run: as §1

USP4 = molecular target: T4, USP4 (UniProt Q13107)
T4 sequence (whole entry): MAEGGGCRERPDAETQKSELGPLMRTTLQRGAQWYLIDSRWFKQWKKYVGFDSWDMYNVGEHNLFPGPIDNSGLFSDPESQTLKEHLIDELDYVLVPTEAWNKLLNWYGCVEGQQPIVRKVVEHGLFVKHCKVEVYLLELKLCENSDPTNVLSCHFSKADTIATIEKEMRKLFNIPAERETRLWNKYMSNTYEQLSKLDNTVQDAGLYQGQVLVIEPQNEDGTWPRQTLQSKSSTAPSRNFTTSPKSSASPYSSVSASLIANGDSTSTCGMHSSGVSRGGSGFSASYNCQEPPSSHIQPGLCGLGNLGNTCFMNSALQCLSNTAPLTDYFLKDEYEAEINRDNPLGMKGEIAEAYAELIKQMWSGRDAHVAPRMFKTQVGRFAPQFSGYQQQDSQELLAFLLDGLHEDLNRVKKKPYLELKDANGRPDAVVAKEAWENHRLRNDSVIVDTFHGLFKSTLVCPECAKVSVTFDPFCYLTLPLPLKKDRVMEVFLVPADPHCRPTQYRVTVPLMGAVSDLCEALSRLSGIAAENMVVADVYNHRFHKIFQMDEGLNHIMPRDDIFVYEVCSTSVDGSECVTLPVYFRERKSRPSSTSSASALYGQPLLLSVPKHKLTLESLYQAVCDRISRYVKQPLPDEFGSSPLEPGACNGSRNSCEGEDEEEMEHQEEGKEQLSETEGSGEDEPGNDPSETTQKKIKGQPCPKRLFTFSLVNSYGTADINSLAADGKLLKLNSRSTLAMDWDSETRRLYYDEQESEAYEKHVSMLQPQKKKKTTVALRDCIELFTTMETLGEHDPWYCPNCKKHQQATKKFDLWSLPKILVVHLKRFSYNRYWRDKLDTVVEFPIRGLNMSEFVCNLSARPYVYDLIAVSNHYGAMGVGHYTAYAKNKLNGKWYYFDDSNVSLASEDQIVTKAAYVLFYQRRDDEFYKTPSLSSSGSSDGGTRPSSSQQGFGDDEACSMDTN
How it was run: as §1

Measured: log2 ratio of Biotin-Ahx-Ub-VS probe labelling

Sequence of USP34 (Q70CQ2 whole entry, the tested form may be a part): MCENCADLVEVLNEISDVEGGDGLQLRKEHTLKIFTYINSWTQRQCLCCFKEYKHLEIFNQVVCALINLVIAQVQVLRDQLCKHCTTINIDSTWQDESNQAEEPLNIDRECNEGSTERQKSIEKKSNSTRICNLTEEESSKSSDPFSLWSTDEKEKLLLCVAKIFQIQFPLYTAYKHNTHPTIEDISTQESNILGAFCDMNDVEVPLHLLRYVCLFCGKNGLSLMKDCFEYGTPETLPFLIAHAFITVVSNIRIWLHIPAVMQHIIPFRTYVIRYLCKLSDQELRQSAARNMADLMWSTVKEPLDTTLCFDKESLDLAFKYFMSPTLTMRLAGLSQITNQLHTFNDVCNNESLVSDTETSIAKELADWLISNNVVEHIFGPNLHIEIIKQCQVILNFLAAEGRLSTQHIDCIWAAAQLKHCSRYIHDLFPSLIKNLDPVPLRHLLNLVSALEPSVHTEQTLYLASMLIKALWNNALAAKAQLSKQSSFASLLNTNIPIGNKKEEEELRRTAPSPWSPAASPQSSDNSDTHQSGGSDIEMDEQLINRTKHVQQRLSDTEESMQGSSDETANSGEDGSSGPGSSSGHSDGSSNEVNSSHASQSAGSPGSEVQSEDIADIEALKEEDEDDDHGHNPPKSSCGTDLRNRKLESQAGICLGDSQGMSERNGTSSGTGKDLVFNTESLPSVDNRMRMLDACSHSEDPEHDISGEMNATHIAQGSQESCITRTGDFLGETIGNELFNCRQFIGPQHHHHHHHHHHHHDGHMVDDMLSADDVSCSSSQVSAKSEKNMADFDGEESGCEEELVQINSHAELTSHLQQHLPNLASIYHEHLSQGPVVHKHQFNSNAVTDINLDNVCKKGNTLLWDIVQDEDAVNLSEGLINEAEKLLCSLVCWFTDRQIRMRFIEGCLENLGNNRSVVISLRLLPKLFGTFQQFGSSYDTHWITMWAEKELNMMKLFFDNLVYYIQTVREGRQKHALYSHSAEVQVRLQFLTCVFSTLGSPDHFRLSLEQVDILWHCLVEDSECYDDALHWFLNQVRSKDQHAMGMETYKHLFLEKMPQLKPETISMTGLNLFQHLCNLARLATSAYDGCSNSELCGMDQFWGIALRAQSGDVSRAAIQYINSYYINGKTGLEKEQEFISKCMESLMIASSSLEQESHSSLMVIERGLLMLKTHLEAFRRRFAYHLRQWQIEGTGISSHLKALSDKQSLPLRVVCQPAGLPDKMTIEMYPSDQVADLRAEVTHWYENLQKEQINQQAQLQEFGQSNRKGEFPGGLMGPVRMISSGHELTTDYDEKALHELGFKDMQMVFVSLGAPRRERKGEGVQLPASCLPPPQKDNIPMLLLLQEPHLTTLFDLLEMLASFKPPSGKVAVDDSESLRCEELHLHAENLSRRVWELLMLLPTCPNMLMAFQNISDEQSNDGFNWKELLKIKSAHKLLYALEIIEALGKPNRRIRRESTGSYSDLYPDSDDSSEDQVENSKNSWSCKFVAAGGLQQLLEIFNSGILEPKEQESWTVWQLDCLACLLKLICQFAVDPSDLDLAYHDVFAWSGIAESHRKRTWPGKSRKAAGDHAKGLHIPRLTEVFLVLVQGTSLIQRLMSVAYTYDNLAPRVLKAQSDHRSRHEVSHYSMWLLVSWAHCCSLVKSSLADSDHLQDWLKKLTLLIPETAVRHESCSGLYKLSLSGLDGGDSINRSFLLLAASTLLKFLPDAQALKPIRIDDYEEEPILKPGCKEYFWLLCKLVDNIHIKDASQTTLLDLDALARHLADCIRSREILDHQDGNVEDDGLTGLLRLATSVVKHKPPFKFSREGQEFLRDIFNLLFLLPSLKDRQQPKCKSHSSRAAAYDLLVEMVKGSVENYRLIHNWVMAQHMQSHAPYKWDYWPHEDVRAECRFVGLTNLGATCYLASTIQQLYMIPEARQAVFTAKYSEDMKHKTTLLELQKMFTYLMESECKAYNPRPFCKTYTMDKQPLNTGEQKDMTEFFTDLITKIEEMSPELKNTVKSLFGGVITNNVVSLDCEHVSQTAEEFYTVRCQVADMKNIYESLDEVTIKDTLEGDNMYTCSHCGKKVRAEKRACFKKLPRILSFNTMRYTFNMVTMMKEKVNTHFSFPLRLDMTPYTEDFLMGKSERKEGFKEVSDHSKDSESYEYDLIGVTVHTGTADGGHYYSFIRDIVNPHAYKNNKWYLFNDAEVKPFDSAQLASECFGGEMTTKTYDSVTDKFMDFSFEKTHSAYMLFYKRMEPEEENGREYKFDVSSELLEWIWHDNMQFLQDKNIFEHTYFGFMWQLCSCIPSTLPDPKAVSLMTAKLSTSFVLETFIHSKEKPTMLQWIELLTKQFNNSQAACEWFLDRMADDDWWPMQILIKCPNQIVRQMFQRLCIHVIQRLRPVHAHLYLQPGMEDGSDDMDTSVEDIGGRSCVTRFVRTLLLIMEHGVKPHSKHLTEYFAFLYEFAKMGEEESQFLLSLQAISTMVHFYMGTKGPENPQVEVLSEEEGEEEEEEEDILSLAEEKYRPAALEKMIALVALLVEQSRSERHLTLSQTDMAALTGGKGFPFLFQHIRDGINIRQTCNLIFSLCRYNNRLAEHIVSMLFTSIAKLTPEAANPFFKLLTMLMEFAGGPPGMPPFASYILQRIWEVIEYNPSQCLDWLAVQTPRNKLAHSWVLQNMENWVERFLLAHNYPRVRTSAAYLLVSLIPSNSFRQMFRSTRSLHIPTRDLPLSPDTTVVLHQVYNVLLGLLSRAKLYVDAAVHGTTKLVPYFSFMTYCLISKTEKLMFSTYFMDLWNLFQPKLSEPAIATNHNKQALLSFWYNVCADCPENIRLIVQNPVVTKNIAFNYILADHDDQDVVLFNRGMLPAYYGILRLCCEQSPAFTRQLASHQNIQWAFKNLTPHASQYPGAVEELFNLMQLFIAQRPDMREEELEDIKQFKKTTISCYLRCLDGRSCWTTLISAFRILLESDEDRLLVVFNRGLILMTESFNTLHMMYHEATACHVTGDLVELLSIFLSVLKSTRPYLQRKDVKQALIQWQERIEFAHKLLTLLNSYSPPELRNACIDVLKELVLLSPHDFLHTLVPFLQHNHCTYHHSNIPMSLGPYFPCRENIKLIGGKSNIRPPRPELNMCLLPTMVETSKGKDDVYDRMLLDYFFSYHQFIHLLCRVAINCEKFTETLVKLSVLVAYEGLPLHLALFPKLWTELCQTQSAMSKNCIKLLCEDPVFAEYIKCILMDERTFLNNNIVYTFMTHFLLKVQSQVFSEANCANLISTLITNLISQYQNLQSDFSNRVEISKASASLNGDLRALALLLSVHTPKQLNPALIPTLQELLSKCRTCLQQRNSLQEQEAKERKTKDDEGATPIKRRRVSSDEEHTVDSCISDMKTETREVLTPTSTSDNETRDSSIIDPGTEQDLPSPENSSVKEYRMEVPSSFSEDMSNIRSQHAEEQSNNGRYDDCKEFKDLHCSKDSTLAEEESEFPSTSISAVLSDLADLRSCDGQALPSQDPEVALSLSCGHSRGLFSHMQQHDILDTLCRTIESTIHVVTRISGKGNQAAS

Cc1noc(N2CCN(C(=O)CCl)CC2)n1.Cl
inactive: USP34 0.028 | USP36 -0.0365 | USP38 -0.0491 | USP39 0.251 | USP4 0.0534
